Compounds with a hit are over-represented: about 1.4% of the library has one in this group of screens.
MsrA inh – bovine MsrA enzyme inhibitors, primary screen, biochemical, absorbance, HTS. 360,000 tested, 0.75% active. inhibition, % at 15.5 µM. purified bovine MsrA, absorbance read-out. AID 651718, 2012; in the data active = inhibition above about 4.5%
bovine MsrA act – bovine MsrA enzyme activators, primary screen, biochemical, absorbance, HTS | Methionine sulfoxide reductase A (Bos taurus) | purified bovine MsrA, absorbance read-out | activation, % at 10.6 µM | 360,000 tested, 0.3% active | AID 602163, 2012; in the data active = activation above about 7.5%
14-3-3 Bad inh – inhibitors of 14-3-3 zeta/Bad binding, primary screen, biochemical, TR-FRET, bovine 14-3-3 zeta. inhibition, % at 21.7 µM. AID 781, 2007. TR-FRET 14-3-3zeta/Dy647-pBad peptide displacement, 1 h. 220,000 tested, 0.71% active;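 active = inhibition above about 70%, limit read from the data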
p-CIP stab down – p/CIP-EGFP fusion destabilizers, primary screen, fluorescence, F442A cells | Q05BA5 | 290,000 tested, 0.01% active | decrease of EGFP signal, % at 10 µM | 16 h | AID 1984, 2009;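 active = EGFP signal decrease of at least 30% at 10 µM or well 3 SD below plate mean, unless failing retest; inactive = the rest, including hits failing retest or dose response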
Target sequence (Q05BA5 1-1403): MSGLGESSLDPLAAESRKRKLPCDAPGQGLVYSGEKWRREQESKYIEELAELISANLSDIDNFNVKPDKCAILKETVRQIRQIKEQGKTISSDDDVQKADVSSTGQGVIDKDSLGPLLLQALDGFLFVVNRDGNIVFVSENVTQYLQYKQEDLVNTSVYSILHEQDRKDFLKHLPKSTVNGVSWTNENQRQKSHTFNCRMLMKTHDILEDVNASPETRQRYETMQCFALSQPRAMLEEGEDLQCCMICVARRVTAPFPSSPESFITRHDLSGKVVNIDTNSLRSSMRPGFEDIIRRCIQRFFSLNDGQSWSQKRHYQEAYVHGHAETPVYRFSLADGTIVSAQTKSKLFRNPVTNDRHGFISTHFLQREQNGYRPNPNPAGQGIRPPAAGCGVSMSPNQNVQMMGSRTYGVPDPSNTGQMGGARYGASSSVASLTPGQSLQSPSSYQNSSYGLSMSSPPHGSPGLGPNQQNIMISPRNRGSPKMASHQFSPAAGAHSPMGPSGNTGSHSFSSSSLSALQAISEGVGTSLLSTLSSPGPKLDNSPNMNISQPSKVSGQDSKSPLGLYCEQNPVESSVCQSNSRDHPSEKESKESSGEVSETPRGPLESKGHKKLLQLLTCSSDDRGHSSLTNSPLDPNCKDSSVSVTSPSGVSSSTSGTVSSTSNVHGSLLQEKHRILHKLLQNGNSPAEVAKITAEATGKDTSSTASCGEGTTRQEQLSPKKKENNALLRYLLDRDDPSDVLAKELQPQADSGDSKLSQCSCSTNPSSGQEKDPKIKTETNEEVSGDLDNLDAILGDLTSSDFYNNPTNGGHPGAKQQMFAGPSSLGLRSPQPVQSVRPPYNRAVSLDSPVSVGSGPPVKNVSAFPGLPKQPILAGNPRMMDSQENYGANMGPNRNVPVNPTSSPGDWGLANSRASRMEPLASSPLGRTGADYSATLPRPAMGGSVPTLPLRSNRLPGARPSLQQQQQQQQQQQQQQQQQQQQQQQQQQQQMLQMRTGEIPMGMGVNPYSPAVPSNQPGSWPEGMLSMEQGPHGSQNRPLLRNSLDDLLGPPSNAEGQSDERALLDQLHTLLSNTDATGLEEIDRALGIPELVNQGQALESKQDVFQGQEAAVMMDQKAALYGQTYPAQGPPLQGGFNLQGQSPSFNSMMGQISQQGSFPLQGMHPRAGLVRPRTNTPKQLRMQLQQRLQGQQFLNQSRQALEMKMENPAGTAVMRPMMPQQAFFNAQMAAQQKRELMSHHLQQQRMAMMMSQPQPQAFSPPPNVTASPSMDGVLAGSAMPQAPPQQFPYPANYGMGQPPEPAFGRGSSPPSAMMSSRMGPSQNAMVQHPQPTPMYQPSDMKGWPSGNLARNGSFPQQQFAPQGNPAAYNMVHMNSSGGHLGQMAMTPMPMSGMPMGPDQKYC
Numbers stand for hits; [ ] = remark or other dose.

For O=[N+]([O-])c1ccccc1-c1ccc(/C=N/n2cnnc2)o1 the results were MsrA inh inactive, bovine MsrA act inactive, 14-3-3 Bad inh inactive and p-CIP stab down inactive.
For CCN(CC)S(=O)(=O)c1ccc(N=Nc2c(C)[nH]n(C(N)=S)c2=O)cc1 the results were MsrA inh 4.5, bovine MsrA act inactive, 14-3-3 Bad inh inactive and p-CIP stab down inactive.
`CCOC(=O)N[C@H](C(=O)N1CCC[C@H]1C(=O)NCc1ccccc1)C(C)C` gave MsrA inh inactive.
For COc1ccc(N(CC(=O)N/N=C/c2ccccc2F)S(=O)(=O)c2ccccc2)cc1 the results were MsrA inh inactive, bovine MsrA act inactive and p-CIP stab down inactive.
For COc1ccc(-c2ccc3c(N)c(C(=O)NC(C)C)sc3n2)cc1OC the results were MsrA inh inactive, bovine MsrA act inactive, 14-3-3 Bad inh inactive and p-CIP stab down inactive.
Screening COc1ccc(C(=O)c2sc3nc(-c4ccccc4)ccc3c2N)cc1OC returned MsrA inh inactive, bovine MsrA act inactive, 14-3-3 Bad inh 84[fluorescence artefact?] and p-CIP stab down inactive.
For COc1cccc(CNC(=O)Cn2ncc3c(=O)oc4ccccc4c32)c1 the results were MsrA inh inactive, bovine MsrA act inactive, 14-3-3 Bad inh inactive and p-CIP stab down inactive.
`CCOC(=O)c1c(C)[nH]c(C(=O)COC(=O)c2ccc(O)cc2)c1C` gave MsrA inh inactive, bovine MsrA act inactive, 14-3-3 Bad inh 82 and p-CIP stab down inactive.
CCOC(=O)N(C)c1c(CC)nc2c(OCCC3CCCCC3)cccn12 was read as MsrA inh inactive and bovine MsrA act inactive.
Screening COc1ccc(-c2ccc3c(N)c(C(=O)c4ccc(OC)c(OC)c4)sc3n2)cc1 returned MsrA inh inactive, bovine MsrA act inactive, 14-3-3 Bad inh 86[fluorescence artefact?] and p-CIP stab down inactive.
Cc1cc(=O)[nH]c(Nc2ccccc2C)n1 was read as MsrA inh inactive, bovine MsrA act inactive and p-CIP stab down inactive.
`COc1ccc2nc(C)cc(SCC(=O)N/N=C/c3c(OC)ccc4ccccc34)c2c1` gave MsrA inh inactive, bovine MsrA act inactive, 14-3-3 Bad inh 96[fluorescence artefact?] and p-CIP stab down inactive.
CC(=O)c1ccc(-c2ccc(C(=O)N3CCC(C(N)=O)CC3)o2)cc1 was read as MsrA inh 7.6 and bovine MsrA act inactive.
`COc1ccc2c(c1)nc(SCC(=O)c1cccs1)n2C` gave MsrA inh inactive, bovine MsrA act inactive, 14-3-3 Bad inh 71 and p-CIP stab down inactive.
`CC1Cc2ccccc2N1C1=NS(=O)(=O)c2ccccc21` (stereo not drawn) gave MsrA inh inactive, bovine MsrA act inactive, 14-3-3 Bad inh inactive and p-CIP stab down inactive.
Screening CCC(=C(c1ccc(OC)cc1)c1ccc(OC)cc1)c1cn(CC(O)CN2CCN(C)CC2)c2ccccc12 (stereo not drawn) returned MsrA inh inactive, bovine MsrA act inactive, 14-3-3 Bad inh 96[fluorescence artefact?] and p-CIP stab down inactive.
For COc1ccc2c(c1)nc(SCC(=O)C(C)(C)C)n2C the results were MsrA inh inactive, bovine MsrA act inactive, 14-3-3 Bad inh 73 and p-CIP stab down inactive.
CN(C(=O)CS(=O)(=O)c1cn(CC(=O)N2CCCC2)c2ccccc12)c1ccccc1 was read as MsrA inh inactive, bovine MsrA act inactive and p-CIP stab down inactive.
For CCOc1ccccc1/C=N\Nc1cnn(Cc2ccccc2)c(=O)c1Cl the results were MsrA inh inactive, bovine MsrA act inactive, 14-3-3 Bad inh inactive and p-CIP stab down inactive.
Screening COc1ccc(/C=N/N=C2/NC(=O)C(CC(=O)NC(N)=O)S2)cc1 (stereo not drawn) returned MsrA inh inactive, bovine MsrA act inactive, 14-3-3 Bad inh inactive and p-CIP stab down inactive.
Cc1cccc(C)c1NC(=O)C1CCCN(CCCc2ccccc2)C1 (stereo not drawn) was read as MsrA inh inactive, bovine MsrA act inactive, 14-3-3 Bad inh inactive and p-CIP stab down inactive.
Screening COc1ccc(C(CC(=O)N2CCCC2)c2c(OC)cc(OC)c3c(-c4ccccc4)cc(=O)oc23)cc1 (stereo not drawn) returned MsrA inh inactive, bovine MsrA act 9.0, 14-3-3 Bad inh inactive and p-CIP stab down inactive.
Screening COc1ccc(-c2oc(NC(=O)c3ccc(C)cc3)c(C#N)c2-c2ccc(OC)cc2)cc1 returned MsrA inh inactive, bovine MsrA act inactive, 14-3-3 Bad inh 87[fluorescence artefact?] and p-CIP stab down inactive.
Screening COc1ccc(N(CC(=O)N/N=C/c2ccc(N(C)C)cc2)S(=O)(=O)c2ccccc2)cc1 returned MsrA inh 4.6, bovine MsrA act inactive and p-CIP stab down inactive.
CCOC(=O)c1c(C)[nH]c(C(=O)OCCOc2ccccc2C)c1C was read as MsrA inh inactive, bovine MsrA act inactive, 14-3-3 Bad inh 75[fluorescence artefact?] and p-CIP stab down inactive.
Screening CCN1CCN(CCOCCOc2ccccc2-c2ccccc2)CC1 returned 14-3-3 Bad inh 71 and p-CIP stab down inactive.
O=C(N=Nc1c(O)[nH]c2ccc(Br)cc12)c1cc(-c2cccs2)nc2ccccc12 was read as MsrA inh inactive, bovine MsrA act inactive, 14-3-3 Bad inh 86 and p-CIP stab down inactive.
O=C(COC(=O)COc1ccc(Cl)cc1)Nc1ccc(F)c([N+](=O)[O-])c1 was read as MsrA inh inactive, bovine MsrA act inactive, 14-3-3 Bad inh inactive and p-CIP stab down inactive.
`COc1ccc(/C=N/NC(=O)CN(C2=NS(=O)(=O)c3ccccc32)c2ccccc2)cc1` gave MsrA inh inactive, bovine MsrA act inactive, 14-3-3 Bad inh inactive and p-CIP stab down inactive.
Screening CC1CCCN(C(=O)NC2CC(=O)N(c3ccc4c(c3)OCCO4)C2)C1 (stereo not drawn) returned MsrA inh inactive and bovine MsrA act inactive.
For Cc1ccc(S(=O)(=O)Oc2ccc(/C=N/N=C3/NC(=O)C(CC(=O)O)S3)cc2)cc1 (stereo not drawn) the results were MsrA inh inactive, bovine MsrA act inactive and p-CIP stab down inactive.
`O=C(N=Nc1c(O)[nH]c2ccc([N+](=O)[O-])cc12)c1cc(-c2ccccc2Cl)nc2ccccc12` gave MsrA inh inactive, bovine MsrA act inactive, 14-3-3 Bad inh 94[fluorescence artefact?] and p-CIP stab down inactive.
`O=C(OCc1ccccc1)/C(=C/c1ccc(Cl)cc1)NC(=O)c1ccccc1Cl` gave MsrA inh inactive, bovine MsrA act inactive, 14-3-3 Bad inh 80 and p-CIP stab down inactive.
For OC(COCc1ccc2c(c1)OCO2)CN1CCN(Cc2ccccc2)CC1 (stereo not drawn) the results were MsrA inh inactive, bovine MsrA act inactive, 14-3-3 Bad inh 79 and p-CIP stab down inactive.
For CCOc1ccccc1C1C(C#N)=C(N)N(N(C)C)C2=C1C(=O)CCC2 (stereo not drawn) the results were MsrA inh inactive, bovine MsrA act inactive and p-CIP stab down inactive.
For NC(=O)CSc1nnc(-c2cccc(S(=O)(=O)N3CCCCC3)c2)o1 the results were MsrA inh inactive, bovine MsrA act inactive, 14-3-3 Bad inh 84 and p-CIP stab down inactive.
Screening Cn1nc(N2CCN(S(=O)(=O)c3ccccc3)CC2)c(=O)n(C)c1=O returned MsrA inh inactive and bovine MsrA act inactive.
For CCOC(=O)c1c(C)[nH]c(C(=O)COC(=O)c2ccc(O)cc2O)c1C the results were MsrA inh inactive, bovine MsrA act inactive, 14-3-3 Bad inh inactive and p-CIP stab down inactive.

High-throughput results from PubChem.
